This is an account of results in PubChem BioAssay (Tox21).

Inconclusive results are not listed. Values without a mark were called inactive. Active and inactive are the calls of the source. Calls come from the whole dose curve.
% is set by controls: 0 for no effect and ±100 for the full control effect.

A short description of the assay: qHTS assay for small molecule agonists of the p53 signaling pathway - cell viability (AID 651633).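 Note: p53RE-bla HCT reporter cells with a stable beta-lactamase p53 reporter; nearly all actives have a fitted effect of over 30% in size.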 Particulars: p53RE-bla HCT-116 viability, ATP luminescence, 16 h; series mostly up to 83.3 µM; activity change, negative = cytotoxicity: at the top concentration. The gist of the method: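 Viability counter-read: CellTiter-Glo luminescence (30 min, room temperature) in the same p53RE-bla plates. These plates had been exposed to compounds for 16 h at 37 C.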
(In general: In qHTS, concentration-response curves come from the screen itself.)
With `CN(C)C(=O)NC1(c2ccccc2)CCN(CCC[C@]2(c3ccc(Cl)c(Cl)c3)CCCN(C(=O)c3ccccc3)C2)CC1`, the “activity change, negative = cytotoxicity” value is 4.37% [at 39.1 µM]. Same read-out and setting: the value for `CCCCOc1cc(C(=O)NCCN(CC)CC)c2ccccc2n1` was 9.33% [at 39.1 µM].

On to `COC(=O)N[C@H](C(=O)N[C@@H](Cc1ccccc1)[C@@H](O)CN(Cc1ccc(-c2ccccn2)cc1)NC(=O)[C@@H](NC(=O)OC)C(C)(C)C)C(C)(C)C`, for which the “activity change, negative = cytotoxicity” value was 17.9%. Turning to `COc1ccc(S(=O)(=O)Nc2nnc(CC(C)C)s2)cc1`, the Potency result is “inactive”. For the compound `CCN1CC(CCN2CCOCC2)C(c2ccccc2)(c2ccccc2)C1=O` (stereo unspecified), the “activity change, negative = cytotoxicity” value was -25.2%. Take `NC/C=C/C(=O)O`: the “activity change, negative = cytotoxicity” value is 18.1%. The same measure, in the same setting: the value for `CCCCNC(=S)NCCCC` was -11.8%; that for `CCCOCCC` was 17%; that for `FC(F)(F)C(Cl)(Cl)Cl` was 9.41%. For the compound `COc1ccccc1OCC(O)COC(N)=O` (stereo unspecified), the “activity change, negative = cytotoxicity” value is 27% [at 39.1 µM]. Turning to `O=Cc1ccc(F)c(Br)c1`, the “activity change, negative = cytotoxicity” value was 7.76%.

Consider `C=CCc1cc(OC)c(O)c(C(=O)NCCO)c1`, for which the “activity change, negative = cytotoxicity” value was 11.2%. Still for that read-out and setting: the result for `C=CCCC=C` reads 8.81% [at 95.3 µM]. Still for that read-out and setting: the result for `Cc1cc(NS(=O)(=O)c2ccc(N)cc2)nc(C)n1` reads -3.9%. For `COc1ccccc1N1CCN(CCCNc2cc(=O)n(C)c(=O)n2C)CC1`, the Potency result was “inactive”. As to `CCCCCCC`, the “activity change, negative = cytotoxicity” value is 12.4% [at 95.3 µM]. Consider `CCCCNc1cc(C(=O)O)cc(S(N)(=O)=O)c1Oc1ccccc1`, for which the “activity change, negative = cytotoxicity” value is 22.6% [at 39.1 µM].

For `CC(C)OC(C)C`, the “activity change, negative = cytotoxicity” value was -21.1% [at 95.3 µM].

`Cc1cc(S(=O)(=O)O)c(N)cc1Cl`: the “activity change, negative = cytotoxicity” value was 16.6% [at 95.3 µM]. On the same count and under the same terms, the value for `COc1cc(N)c(Cl)cc1C(=O)NC1CCN(Cc2ccccc2)CC1` was 17.5% [at 39.1 µM]. Regarding `CCOC(=O)NCCC[Si](OCC)(OCC)OCC`, the “activity change, negative = cytotoxicity” value is 19.7%. Same read-out and setting: the value for `CCN(O)CC` was 8.51%; that for `O=S(=O)(O)C(F)(F)F` was -5.94%. As to `Cc1cccc(C)c1NC(=O)CN1CCCCCC1`, the “activity change, negative = cytotoxicity” value is 15.6%. Same read-out and setting: the result for `C=CC1CO1` (stereo unspecified) reads 22.5% [at 95.3 µM].

With `C[C@]12C(=O)OC(=O)[C@H]1[C@H]1C=C[C@@H]2C1`, the “activity change, negative = cytotoxicity” value was -5.37% [at 95.3 µM]. The same measure, in the same setting: the result for `CCCCC1CCC(=O)O1` (stereo unspecified) reads 23.7%; that for `C1CSCCS1`, -1.2%. Still for that read-out and setting: the result for `CC(CNC1CCCCC1)OC(=O)c1ccccc1` (stereo unspecified) reads 20.1% [at 39.1 µM]. For `C=CC(C)(O)CC/C=C(\C)CCC=C(C)C` (stereo unspecified), the Potency entry is “inactive”. Turning to `CCOc1ccccc1N`, the “activity change, negative = cytotoxicity” value was 24.7%. Still for that read-out and setting: the value for `CCN[C@H]1CN(CCCOC)S(=O)(=O)c2sc(S(N)(=O)=O)cc21` was 11.4% [at 39.1 µM]. Still for that read-out and setting: the value for `C=CCCCCCCCCO` was -9.63%.

Regarding `O=C(C(Cl)Cl)N1CCOC12CCCCC2`, the “activity change, negative = cytotoxicity” value was 12.4%.

As for `CC(C)C1=CC2=CC[C@@H]3[C@](C)(CCC[C@@]3(C)C(=O)O)[C@H]2CC1`, the “activity change, negative = cytotoxicity” value is 20.4%. Same read-out and setting: the value for `CC1(C)O[C@@H]2C[C@H]3[C@@H]4CCC5=CC(=O)CC[C@]5(C)[C@@]4(F)[C@@H](O)C[C@]3(C)[C@]2(C(=O)CCl)O1` was 14% [at 39.1 µM].
